A selection: hits, their analogues and other compounds. The true share with any hit is near 0.88%.
CtBP-E1A blk: CtBP/E1A binding inhibition; AlphaScreen GST-E1A/His-CtBP binding, 1536-well; hits give low values; activity change, % (test concentration not listed); actives 0.49% (n = 340,000); AID 651724; also: % is scaled to controls: 0 for no effect and ±100 for the full control effect
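In 5 uL wells, 23 nL compound meets equimolar GST-E1A and His-CtBP (5X stock 125 nM each) for 2 h, 37 °C. Beads (5X, 50 ug/mL) then 1 h, 37 °C, dark.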
Akt phos inh: Akt phosphorylation inhibition; Neuro2A IGF-stimulated pAkt S473 HTRF, 20 min; hits give low values; activity change, % for hits at 50 µM; actives 0.32% (n = 360,000); in the data active = activity change below about -80%; inconclusive = mostly about -51% to -80%; also: % is scaled to controls: 0 for no effect and ±100 for the full control effect
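Single-point screen (50 µM final compound) in Neuro2A cells stimulated 20 min with 6 nM IGF at 37 deg C. After lysis, Ser473-phosphorylated Akt read by HTRF (ex 330 nm, em 615/665 nm) as the 665/615 ratio.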
RGS4 inhibitor: blocks human RGS4-accelerated GTP hydrolysis. P49798. Transcreener GDP fluorescence polarization, RGS4-accelerated GTP hydrolysis. Potency, µM (highest dose often 114 µM), without a hit: at the highest dose activity change, negative = inhibition, most hits filed as inhibitors. actives 0.039% (n = 390,000). AID 504845; active = well fitted curve in the direction sought with a large enough effect; inconclusive = small, poorly fitted or top-dose-only effect, or another doubt; inactive = no such curve, though single readings can be large; an effect the other way counts as inactive or inconclusive; also: potency is read from the fitted curve at half-maximal effect; % is scaled to controls: 0 for no effect and ±100 for the full control effect; nearly all actives have a fitted effect of over 75% in size
Target sequence (P49798 whole entry, looked up): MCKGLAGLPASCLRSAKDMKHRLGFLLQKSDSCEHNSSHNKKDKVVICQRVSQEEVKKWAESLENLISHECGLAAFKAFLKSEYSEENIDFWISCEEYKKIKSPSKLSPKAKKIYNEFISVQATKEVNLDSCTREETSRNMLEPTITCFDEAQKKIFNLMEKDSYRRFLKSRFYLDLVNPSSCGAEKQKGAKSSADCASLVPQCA
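MLSMR compounds (23 nl, pin-transferred) preincubated 10 min at room temperature with a 500nM (2x) first reagent, then RGS4 at 900nM (2x) plus Transcreener GDP mix added; fluorescence polarization (620/688 nm) read before and after 90 min at 30 °C.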
Six1-Eya2 inh: blocks human Six1 binding to Eya2. AID 651725. actives 0.56% (n = 360,000). Q15475+O00167. AlphaScreen GST-Six1/His-Eya2 binding, biochemical; hits give low values. activity change, % (concentration not given with the values); also: % is scaled to controls: 0 for no effect and ±100 for the full control effect
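Six1/Eya2 binding was read as AlphaScreen signal after compounds were pinned into GST-Six1 plus His-tagged Eya2 (5X stock 250/500 nM) in pH 8.0 Tris/NaCl/TCEP buffer, beads added, then incubated 1 h, 37 C, dark.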
GRP78 ERSR act: inducers of ER stress response in human glioma cells. U87-MG GRP78 promoter luciferase reporter, 16 h. Potency, µM, for the others: at the top dose activation, hits mostly activators. actives 0.02% (n = 420,000). AID 602332; active = well fitted curve in the direction sought with a large enough effect; inconclusive = small, poorly fitted or top-dose-only effect, or another doubt; inactive = no such curve, though single readings can be large; an effect the other way counts as inactive or inconclusive; also: potency is read from the fitted curve at half-maximal effect; series mostly up to about 76 µM; % of control where 0% means no effect; nearly all actives have a fitted effect of over 35% in size
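ERSR induction read as luciferase luminescence (Bright-Glo, 10 min at room temperature) in stably transfected human U87-MG glioma cells exposed to compounds for 16 h, using GRP78 as sensor.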
The depositor's hits bear a star; i = inactive; ? = inconclusive; nt = no result given; ! = not active in a repeat; [ ] = another dose, or the depositor's remark. Rule as the data show it, unless noted: active = activity change below about -65%; inconclusive = mostly about -30% to -63%; inactive = weaker than that.

SMILES	CtBP-E1A blk	Akt phos inh	RGS4 inhibitor	Six1-Eya2 inh	GRP78 ERSR act
S=C(Nc1ccc(Cl)cc1)c1nc2ccccc2[nH]1	?	i	-8%	-73*	3%
CCS(=O)(=O)Nc1cc(C(=O)N2CCC[C@H]2CO)c2c(c1)nc(-c1ccccc1)n2C	nt	nt	nt	nt	-2%
Cc1ccc2[nH]c(C)cc(=O)c2c1	nt	nt	nt	nt	45µM*
O=S(=O)(O)c1cc(O)c(N=Nc2ccc(O)cc2O)c2ccccc12	-94*	i	-47%	-83*	-8%
COc1ccc(OCCC(=O)OCC(=O)NCc2ccco2)cc1	3	i	-10%[11.4 µM]	-19	-2%
O=C(COc1ccccc1C(=O)Nc1cccnc1)Nc1ccc(Br)cc1	nt	nt	nt	nt	-1%
O=C(N/N=C/c1ccccc1)c1ccco1	8	i	-7%	2	-3%
C/C(=N\NC(=O)c1cc(C)nc2ccccc12)c1ccccn1	-92*	i	14%	-89*	-8%
CCc1nnc(N/N=C/c2cc(Br)c(O)cc2O)n1N	-91*	i	-38%	-80*	-12%
COc1ccc(C(=O)Nc2ccccc2C(=O)Nc2ccc(C(=O)O)cc2)cc1	-12	i	-36%	0	-1%
C/C(=N\NC(=O)C12CCC(C)(C(=O)O1)C2(C)C)c1ccccc1O (stereo not given)	?	i	9%[11.4 µM]	-3	3%
N#Cc1c(-c2ccccc2Cl)cc(-c2ccccc2)nc1Br	20	i	-47%	31	-5%
COc1cccc(/C=N/NC(=O)c2c(C)nc3ccc(Cl)cn23)c1O	-94*	i	-7%	-78*	0%
O=C(CSc1nnc(Cc2ccccc2)n1-c1cccc(Cl)c1)N1CCOCC1	5	-132%*	12%	1	-3%
Cc1ccccc1C(=O)Nc1ccc(C(=O)N2CCCC(O)c3cc(Cl)ccc32)c(C)c1 (stereo not given)	nt	nt	nt	nt	-1%
CN(C)c1ccc(NC(=O)CC(NCc2ccccn2)C(=O)O)cc1 (stereo not given)	7	i	-23%	-92*	-1%
Cc1nc(C/C(=N\N)c2ccc(O)cc2O)cs1	0	i	-39%	0	2%
CN1CCCC(CNC(=O)c2cnn(-c3ncc4c(n3)-c3ccccc3CC4)c2C2CC2)C1 (stereo not given)	nt	nt	nt	nt	-5%
O=S(=O)(O)OCC1OC(COS(=O)(=O)O)(C2(OS(=O)(=O)O)OC(CO)C(OS(=O)(=O)O)C(OS(=O)(=O)O)C2OS(=O)(=O)O)C(OS(=O)(=O)O)C1OS(=O)(=O)O (stereo not given)	nt	nt	nt	nt	-2%
CCCc1[nH]nc2c1C(C1CCCCC1)C(C#N)=C(N)O2 (stereo not given)	-2	i	13%	1	35µM*
Cc1cccc(-n2c(C)nnc2SCC(=O)NC(C)c2ccco2)c1 (stereo not given)	nt	nt	nt	nt	-3%
O=C(N/N=C/c1cn(-c2cccs2)nc1-c1ccccc1)c1ccccc1O	-76*	i	-2%	-78*	-1%
COc1ccc(NC2C[C@H]3CCCC(=O)N4CC[C@@H](C2)[C@@H]34)cc1 (stereo not given in full)	nt	nt	nt	nt	50µM*
COc1ccc(OC)c(/C(O)=C/C(=O)C(=O)Nc2cc(C)cc(C)c2)c1	1	-106%*	-10%	-1	0%
Nc1ccc(N=Nc2ccc(N)cc2)cc1	-5	i	-4%	-11	-10%
SMILES	CtBP-E1A blk	Akt phos inh	RGS4 inhibitor	Six1-Eya2 inh	GRP78 ERSR act
COc1ccc(/C=c2\[nH]c(=O)/c(=C/c3ccc(OC)cc3)[nH]c2=O)cc1	nt	nt	nt	nt	-3%
COc1cccc(/C=N/Nc2nnc(C)n2N)c1O	-88*	i	-15%	-73*	-4%
C/C(=N\NC(=O)c1cc(-c2cccnc2)nc2ccccc12)c1ccc(O)cc1O	-2	i	10%	-74*	-4%
Cc1ccc(Cl)cc1NC1=C/C(=N\S(=O)(=O)c2cccs2)c2ccccc2C1=O	-78*	i	-21%	-74*!	-13%
O=C(c1ccc(S(=O)(=O)Nc2ccccc2)cc1)N1CCCC1	7	i	4%	8	-5%
COC(=O)c1cc(C)nc2c1C(=O)C(=O)C=C2N1CCOCC1	-68*	i	-36%	-67*	-14%
CC(=O)/C(=N\Nc1ccccc1)Sc1cccc2cccnc12	?	i	10%	-24	-2%
NC(=S)N/N=C/c1ccccc1O	-68*	i	-8%	-87*	-3%

Screens (PubChem BioAssay)
